Results filed as inconclusive are left out. Entries that show only a call come without a potency. Active and inactive are the calls of the source. Calls follow the shape of the dose curve; as a rule, active = well fitted inhibition curve with a large enough effect; inconclusive = small, poorly fitted or top-dose-only effect; inactive = no such curve, though single readings can be large or run the other way.

A short description of the assay: qHTS assay for measurement of the activity of small molecule inhibitors on Zika virus induced Caspase-3 activity in human iPSC derived neural progenitor cells (hNPCs) (AID 1224857). Also: nearly all actives have a fitted effect of over 65% in size. The settings on record: hNPCs ZIKV-induced caspase-3/7, Caspase-Glo luminescence, 6 h; series mostly up to 45.7 µM. A digest of the protocol: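 Zika virus (2 FFU/cell) infection of human iPSC-derived NPCs, 6 h, following 1 h compound preincubation. Read-out: Caspase-Glo 3/7 luminescence.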
In general terms: In qHTS, concentration-response curves come from the screen itself.
As for `CC(=O)[O][Hg][c]1ccccc1`, the Potency entry is “inactive”.
With `COCCOCCO` the entry was “inactive”; with `CCCCOC(=O)c1ccccc1C(=O)OCc1ccccc1`, “inactive”.
With `OCCCBr` the entry was “inactive”; with `C/C=C(/C)C(=O)O[C@H]1C(C)=C2[C@H]([C@@H]1OC(=O)CCCCCCC)[C@@](C)(OC(C)=O)C[C@H](OC(=O)CCC)[C@@]1(O)[C@H]2OC(=O)[C@@]1(C)O`, “inactive”.
As to `C[N+](C)(C)CC(=O)O`, the Potency entry was “inactive”.
In the case of `C1CCC(NC2CCCCC2)CC1`, the Potency result was “inactive”.
The same measure for `O=S(=O)(O)C(F)(F)C(F)(F)C(F)(F)C(F)(F)C(F)(F)C(F)(F)C(F)(F)C(F)(F)F`: “inactive”; for `C=CC(=O)NCNC(=O)C=C`: “inactive”; for `Nc1c(Cl)c(Cl)c(Cl)c(Cl)c1Cl`: “inactive”.
With `CCC1(CCC(C)C)C(=O)NC(=O)NC1=O` the entry was “inactive”; with `CCO/N=C(\CC)C1=C(O)CC(c2c(C)cc(C)cc2C)CC1=O` (stereo not given), “inactive”; with `O=[N+]([O-])/N=C1\NCCN1Cc1ccc(Cl)nc1`, “inactive”.
Regarding `CC(C)NCC(O)c1ccc([N+](=O)[O-])cc1` (stereo not given), the Potency result is “inactive”.
The same measure for `c1cc2ccc3cccc4ccc(c1)c2c34`: “inactive”.
